From PubChem
IDE cell activ: IDE (human) activation, cell-based; P14735; HEK cells, FAbeta-B cleavage, fluorescence polarization; 0% vehicle, 100% cell-free pure enzyme wells; activation, % at 5.96 µM; actives 0.073% (n = 340,000); AID 493087;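 active = activation above the mean of all tested compounds plus 3 SD, set per screening campaign, cut at about 17% in these data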
PP1 counter: counter-screen for PP5 inhibitors: inhibitors of human PP1-alpha; P62136; purified PP1alpha, OMFP fluorescence; inhibition, % at 6.7 µM; actives 0.9% (n = 320,000); AID 2235;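 active = inhibition above the mean inhibition of all tested compounds plus 3 SD, computed separately for each screening campaign, cut at about 15% in these data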
Target sequence (P62136 whole entry, looked up): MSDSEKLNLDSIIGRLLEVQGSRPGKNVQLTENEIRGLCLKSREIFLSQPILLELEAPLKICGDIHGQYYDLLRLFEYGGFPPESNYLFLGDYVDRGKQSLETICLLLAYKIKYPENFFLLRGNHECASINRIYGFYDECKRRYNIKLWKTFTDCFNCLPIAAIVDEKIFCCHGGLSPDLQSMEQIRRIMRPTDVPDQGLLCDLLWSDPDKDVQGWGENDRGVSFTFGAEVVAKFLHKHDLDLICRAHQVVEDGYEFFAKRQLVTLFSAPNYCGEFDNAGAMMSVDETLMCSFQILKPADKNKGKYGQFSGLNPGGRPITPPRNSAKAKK
PP5 primary: blocks human protein phosphatase 5 activity; P53041; purified PP5c, OMFP substrate fluorescence; inhibition, % at 6.7 µM; actives 0.18% (n = 320,000); AID 1987;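 active = inhibition above the campaign's mean inhibition across all tested compounds plus 3 SD, cut at about 9.5% in these data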
Granule exo inh: lytic granule exocytosis inhibition | actives 0.66% (n = 360,000) | TALL-104 LAMP-1 surface exposure, flow cytometry; cells stimulated with thapsigargin and PMA | inhibition, % at 10 µM | AID 651702;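 active = inhibition above about 55%, limit read from the data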
IDE cell inh: inhibitors of human insulin-degrading enzyme in cells; P14735; HEK cells, FAbetaB cleavage, fluorescence polarization; inhibition, % at 5.59 µM; actives 0.41% (n = 320,000); AID 434962;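 active = percent inhibition above the average of all tested compounds plus 3 SD, set per screening campaign, cut at about 16% in these data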;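 note: IDE supplied by intact live HEK cells; FP after avidin binding of uncleaved biotin substrate so inhibition keeps polarization high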
SKKanGAS inh: SKKanGAS growth inhibition; actives 1.3% (n = 300,000); S. pyogenes SKKanGAS, kanamycin growth, BacTiter-Glo, 6 h; inhibition, % at 7.5 µM; AID 1662;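 active = mean replicate score, as percent of positive control median, at least 50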;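 note: strain carries kanamycin resistance gene driven by streptokinase promoter and grows in 40 µg/ml kanamycin; loss of luminescence reflects streptokinase promoter inhibition or plain growth inhibition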
IDE cell inh cf: cellular human IDE inhibition, confirmation. shares compounds with IDE cell inh. HEK cells, FAbetaB cleavage, fluorescence polarization. inhibition, % at 5.59 µM. actives 51% (n = 1,200). AID 435028;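 active = mean inhibition across triplicate wells above the cutoff set by the earlier primary insulin-degrading enzyme screen, cut at about 16% in these data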
HEK cytotox: counter-screen for IDE inhibitors: cytotoxicity in HEK cells; shares compounds with IDE cell inh; HEK293 cytotoxicity, ATP luminescence; inhibition, % at 5.59 µM; actives 28% (n = 1,200); in the data active = inhibition above about 22%
Hits are given with their value. Most compounds without a hit are left out; they make up all but 2.8% or so of the library.

Results for CN1CCN(c2nc(-c3ccncc3)nc3ccccc23)CC1 ?
IDE cell activ: inactive; PP1 counter: inactive; PP5 primary: inactive; Granule exo inh: inactive; IDE cell inh: inactive; SKKanGAS inh: inactive

What do the screens show for `COc1ccc(O)c(/C=N/Nc2nc3ccccc3[nH]2)c1`?
IDE cell activ: inactive; PP1 counter: inactive; PP5 primary: inactive; Granule exo inh: inactive; IDE cell inh: inactive; SKKanGAS inh: inactive

What do the screens show for `CCCCc1cc(=O)oc2c(C)c(OCC(=O)N3C[C@H]4C[C@@H](C3)c3cccc(=O)n3C4)ccc12`?
IDE cell activ: inactive; PP1 counter: 17; PP5 primary: inactive; Granule exo inh: inactive; IDE cell inh: 23; SKKanGAS inh: inactive; IDE cell inh cf: inactive; HEK cytotox: inactive

What do the screens show for `Cc1ccc(N=Cc2sc(O)c3ccccc23)c(C)c1`?
IDE cell activ: inactive; PP1 counter: inactive; PP5 primary: inactive; Granule exo inh: inactive; IDE cell inh: inactive; SKKanGAS inh: inactive

What do the screens show for `CN1/C(=C\C=C2/SC(=S)N(CC(=O)O)C2=O)C(C)(C)c2ccccc21`?
IDE cell activ: inactive; PP1 counter: inactive; PP5 primary: inactive; Granule exo inh: inactive; IDE cell inh: 132.6; SKKanGAS inh: inactive; IDE cell inh cf: 25.9; HEK cytotox: inactive

How did C[C@H](CO)N1C[C@H](C)[C@@H](CN(C)Cc2ccc(Oc3ccccc3)cc2)Oc2c(NC(=O)c3ccncc3)cccc2C1=O do in these assays?
IDE cell activ: inactive; Granule exo inh: inactive; IDE cell inh: 24; IDE cell inh cf: inactive; HEK cytotox: 24

How did COc1ccc2[nH]c3c(N4CC(C)OC(C)C4)ncnc3c2c1 (stereo not given) do in these assays?
PP1 counter: inactive; PP5 primary: inactive; IDE cell inh: 16.6; SKKanGAS inh: inactive; IDE cell inh cf: inactive; HEK cytotox: inactive

What do the screens show for `COc1ccc(-n2c(C)cc(/C=C3\SC(=S)N(Cc4ccco4)C3=O)c2C)cc1`?
IDE cell activ: inactive; PP1 counter: inactive; PP5 primary: inactive; Granule exo inh: inactive; IDE cell inh: 16.6; SKKanGAS inh: inactive; IDE cell inh cf: 18.3; HEK cytotox: inactive

How did Cc1cc(N2CCCC2)ccc1/C=C1\NC(=S)N(C)C1=O do in these assays?
IDE cell activ: inactive; PP1 counter: inactive; PP5 primary: inactive; Granule exo inh: inactive; IDE cell inh: 79.2; SKKanGAS inh: inactive; IDE cell inh cf: 115.7; HEK cytotox: inactive

What do the screens show for `Oc1c(Cl)cc(Cl)cc1/C=C/c1ccc2cccc(O)c2n1`?
IDE cell activ: inactive; PP1 counter: inactive; PP5 primary: inactive; Granule exo inh: inactive; IDE cell inh: 33; SKKanGAS inh: 102; IDE cell inh cf: 54; HEK cytotox: inactive

What do the screens show for `O=C(CN1C(=O)S/C(=C\c2cc(Cl)c(O)c(Cl)c2)C1=O)Nc1ccccc1`?
IDE cell activ: inactive; PP1 counter: inactive; PP5 primary: inactive; Granule exo inh: inactive; IDE cell inh: 20.8; SKKanGAS inh: inactive; IDE cell inh cf: 22.5; HEK cytotox: inactive

What do the screens show for `CN(c1ccccc1)S(=O)(=O)c1ccc(NC(=O)c2ccc(-c3ccccc3)cc2)cc1`?
IDE cell activ: inactive; PP1 counter: inactive; PP5 primary: inactive; Granule exo inh: inactive; IDE cell inh: inactive; SKKanGAS inh: inactive

How did CC(=O)Oc1c(-c2ccco2)oc2ccccc2c1=O do in these assays?
IDE cell activ: inactive; PP1 counter: inactive; PP5 primary: inactive; Granule exo inh: inactive; IDE cell inh: 77; SKKanGAS inh: inactive; IDE cell inh cf: 104; HEK cytotox: inactive

What do the screens show for `COc1ccccc1N1CCN(C(=O)c2ccc(Cl)c(S(=O)(=O)N3CCOCC3)c2)CC1`?
IDE cell activ: inactive; PP1 counter: inactive; PP5 primary: inactive; Granule exo inh: inactive; IDE cell inh: inactive; SKKanGAS inh: inactive

Results for CC(=O)Nc1ccc(C=NNc2ccc([N+](=O)[O-])cc2S(=O)(=O)Nc2ccccc2C(=O)O)cc1 ?
IDE cell activ: inactive; Granule exo inh: inactive; IDE cell inh: inactive
